According to PubChem BioAssay (Tox21):
“And” between values parts separate entries of the source, which are not always exact repeats. Equal values may be shown once. Results filed as inconclusive are left out. The source made the active and inactive calls. Unless noted, the call rests on the fitted dose curve; in most records, active means well fitted curve in the direction sought with a large enough effect in the repeat runs; inconclusive means weak or mixed curves; inactive means no such curve, though single readings can be large; an effect the other way counts as inactive or inconclusive.

Tests used:
[1] = target: Progesterone receptor (Homo sapiens) (UniProt P06401); test: qHTS assay to identify small molecule agonists of the progesterone receptor (PR) signaling pathway (AID 1346784; calls by dose curve; further: nearly all actives have a fitted effect of over 30% in size)
Progesterone receptor (Homo sapiens), sequence (P06401 whole entry, looked up): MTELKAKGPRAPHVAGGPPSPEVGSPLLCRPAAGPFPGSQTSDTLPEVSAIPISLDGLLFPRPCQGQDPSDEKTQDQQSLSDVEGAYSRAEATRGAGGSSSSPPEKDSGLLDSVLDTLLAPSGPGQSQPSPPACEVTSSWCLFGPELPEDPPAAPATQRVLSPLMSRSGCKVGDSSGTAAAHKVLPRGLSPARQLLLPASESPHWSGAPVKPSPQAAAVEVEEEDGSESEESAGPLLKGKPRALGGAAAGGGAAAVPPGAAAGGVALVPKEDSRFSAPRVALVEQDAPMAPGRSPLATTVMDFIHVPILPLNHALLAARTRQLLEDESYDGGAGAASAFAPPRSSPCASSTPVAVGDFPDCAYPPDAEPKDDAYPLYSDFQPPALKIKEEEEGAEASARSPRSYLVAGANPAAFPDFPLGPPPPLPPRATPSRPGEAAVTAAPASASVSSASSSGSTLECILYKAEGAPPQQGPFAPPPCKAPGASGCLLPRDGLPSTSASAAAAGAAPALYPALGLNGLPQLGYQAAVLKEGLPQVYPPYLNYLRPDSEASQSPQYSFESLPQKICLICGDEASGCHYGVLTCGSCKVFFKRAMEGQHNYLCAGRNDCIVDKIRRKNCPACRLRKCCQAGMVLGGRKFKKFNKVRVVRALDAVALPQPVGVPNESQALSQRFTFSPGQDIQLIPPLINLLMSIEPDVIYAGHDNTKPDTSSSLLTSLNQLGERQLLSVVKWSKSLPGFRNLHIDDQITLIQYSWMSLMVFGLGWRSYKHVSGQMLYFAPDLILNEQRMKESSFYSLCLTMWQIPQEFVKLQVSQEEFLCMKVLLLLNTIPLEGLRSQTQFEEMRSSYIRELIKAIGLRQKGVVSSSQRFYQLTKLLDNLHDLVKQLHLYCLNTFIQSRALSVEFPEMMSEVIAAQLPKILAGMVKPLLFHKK
In short: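 HEK 293T PR-UAS-bla reporter cells, 2% charcoal-stripped FBS; 6 hr settle at 37C/5% CO2, compound (DMSO) 16 hr, LiveBLAzer B/G FRET substrate 2 hr RT, fluorescence intensity read.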

[2] = target: Progesterone receptor (Homo sapiens) (UniProt P06401); test: qHTS assay to identify small molecule antagonists of the progesterone receptor (PR) signaling pathway (AID 1346795; active means well fitted inhibition curve with a large enough effect in the signal ratio in the repeat runs, not every such curve was filed as active; the % refers to the signal ratio)
In short: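 Beta-lactamase reporter, HEK293T PR-UAS-bla line; 2% charcoal-stripped FBS; 6 hr pre-incubation, 37C/5% CO2. Compound + R5020 1 nM final, 16 hr. LiveBLAzer B/G FRET substrate, 2 hr RT; fluorescence intensity read.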

[3] = qHTS assay to identify small molecule antagonists of the progesterone receptor (PR) signaling pathway - cell viability counter screen (AID 1346798); further: series mostly up to about 92 µM; nearly all actives have a fitted effect of over 50% in size
In short: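 Luminescence readout (CellTiter-Glo, 30 min, RT) of viability in PR-UAS-bla HEK293T cells exposed to compound and R5020 agonist for 16 hr at 37C, 5% CO2; run in the same wells as the beta-lactamase reporter read.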

[4] = qHTS assay to identify small molecule agonists of the progesterone receptor (PR) signaling pathway - cell viability counter screen (AID 1346799; calls by dose curve; further: nearly all actives have a fitted effect of over 45% in size)
In short: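 HEK293T PR-UAS-bla, 3,000 cells/well, 2% charcoal-stripped FBS; 6 h settle, compound 16 h at 37C/5% CO2; LiveBLAzer 2 h RT, then CellTiter-Glo 30 min RT, luminescence read.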

[5] = qHTS assay to identify small molecule antagonists of the TGF-beta/Smad signaling pathway - cell viability counter screen (AID 1346824); further: nearly all actives have a fitted effect of over 50% in size
In short: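 SBE-bla HEK 293T cells were plated overnight at 37 C, then given compounds in DMSO plus TGF-beta1 (added as 0.25 ng/mL solution) for 5 hr. After the bla read, CellTiter-Glo was added to the same wells and luminescence read after 30 min at room temperature.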

[6] = qHTS assay to identify small molecule agonists of the TGF-beta/Smad signaling pathway - cell viability counter screen (AID 1346829); further: top concentration of the series differs between compounds; nearly all actives have a fitted effect of over 45% in size
In short: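 After overnight seating at 37 C and 5% CO2, reporter cells got compounds for 5 hr and FRET substrate for 2 hr; cell viability then came from CellTiter-Glo luminescence.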

[7] = qHTS assay to identify small molecule agonists of the TGF-beta/Smad signaling pathway (AID 1346859; active means well fitted activation curve with a large enough effect in the signal ratio in the repeat runs, not every such curve was filed as active; the % refers to the signal ratio; further: series mostly up to about 77 µM)
In short: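 Read-out: fluorescence at 460 and 530 nm (405 nm excitation) after a 2 hr room-temperature incubation with beta-lactamase FRET substrate. SBE-bla HEK 293T cells had been treated with test compounds for 5 hr at 37 C.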

[8] = target: Thyrotropin-releasing hormone receptor (Homo sapiens) (UniProt P34981); test: qHTS assay to identify small molecule antagonists of the thyrotropin-releasing hormone receptor (TRHR) signaling pathway (AID 1346877; active means well fitted inhibition curve with a large enough effect in the repeat runs, not every such curve was filed as active; further: series mostly up to about 51 µM)
Thyrotropin-releasing hormone receptor (Homo sapiens), sequence (P34981 whole entry, looked up): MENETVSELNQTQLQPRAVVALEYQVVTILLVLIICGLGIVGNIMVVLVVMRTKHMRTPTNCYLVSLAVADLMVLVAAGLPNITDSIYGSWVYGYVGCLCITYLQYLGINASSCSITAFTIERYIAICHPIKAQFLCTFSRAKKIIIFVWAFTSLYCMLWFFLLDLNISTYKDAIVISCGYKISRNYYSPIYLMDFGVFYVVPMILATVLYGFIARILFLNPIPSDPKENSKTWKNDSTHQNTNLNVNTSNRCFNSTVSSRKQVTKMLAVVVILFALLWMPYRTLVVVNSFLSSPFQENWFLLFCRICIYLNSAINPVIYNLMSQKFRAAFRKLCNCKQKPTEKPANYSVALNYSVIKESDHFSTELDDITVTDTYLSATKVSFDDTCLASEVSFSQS
In short: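 Calcium signal in dye-loaded TRHR/HEK293 cells; compounds added 5 min before TRH (1 nM final); fluorescence monitored 3 min at 1 s steps.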

[9] = target: Thyrotropin-releasing hormone receptor (Homo sapiens) (UniProt P34981); test: qHTS assay to identify small molecule agonists of the thyrotropin-releasing hormone receptor (TRHR) signaling pathway (AID 1346891; calls by dose curve;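 further: HEK293 cells expressing TRHR with calcium dye readout; series mostly up to about 58 µM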)
In short: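 HEK293/TRHR cells, 1500 per well, 18 h 37 °C; Ca dye 2 h 37 °C; pin-tool compound addition (agonist mode); kinetic fluorescence 3 min, 1 s reads; 15 concentrations, triplicate.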

[10] = Human pregnane X receptor (PXR) small molecule agonists, qHTS cell viability counter screen (AID 1346977); further: nearly all actives have a fitted effect of over 50% in size
In short: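 Fluorescence read-out (CellTiter-Fluor) of viability in PXR-Luc HepG2 cells, multiplexed with the luciferase agonist read. Compounds in DMSO added after 5hr plating; 24hr total exposure at 37C, 5% CO2.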

[11] = Caspase-3/7 induction in HepG2 cells by small molecules, qHTS assay (AID 1346978); further: nearly all actives have a fitted effect of over 15% in size
In short: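 Wild-type HepG2 cells (2,000/well) were settled 5 h at 37 C, 5% CO2, then exposed to compounds in DMSO for 17 h. Caspase-3/7 activity was read by luminescence 30 min after adding Caspase-Glo 3/7 reagent at room temperature.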

[12] = Caspase-3/7 induction in CHO-K1 cells by small molecules, qHTS cell viability counter screen (AID 1346979); further: nearly all actives have a fitted effect of over 35% in size
In short: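 CHO-K1 wt, 1,500 cells/well; 5hr pre-incubation 37C/5% CO2; compound pin transfer (DMSO); 16hr exposure; CellTiter-Fluor added, 1hr, fluorescence read.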

[13] = Caspase-3/7 induction in CHO-K1 cells by small molecules, qHTS assay (AID 1346980); further: nearly all actives have a fitted effect of over 15% in size
In short: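 Wild-type cells were seeded at 1,500 per well and settled 5 hr at 37 C, 5% CO2, then exposed to DMSO-dissolved compounds for 17 hr. Caspase-Glo 3/7 reagent was added, and luminescence was read after 30min at room temperature.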

[14] = Caspase-3/7 induction in HepG2 cells by small molecules, qHTS cell viability counter screen (AID 1346981); further: series mostly up to about 92 µM; nearly all actives have a fitted effect of over 30% in size
In short: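 After a 5-hr attachment period at 37 C and 5% CO2, wild-type HepG2 cells received compounds in DMSO. Sixteen hours later CellTiter-Fluor was dispensed and the fluorescent signal quantified after a further hour.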

[15] = target: Nuclear receptor subfamily 1 group I member 2 (Homo sapiens) (UniProt O75469); test: Human pregnane X receptor (PXR) small molecule agonists, qHTS assay (AID 1346982); further: nearly all actives have a fitted effect of over 35% in size; further: potency means the concentration at half of the fitted maximal effect
Nuclear receptor subfamily 1 group I member 2 (Homo sapiens), sequence (O75469 whole entry, looked up): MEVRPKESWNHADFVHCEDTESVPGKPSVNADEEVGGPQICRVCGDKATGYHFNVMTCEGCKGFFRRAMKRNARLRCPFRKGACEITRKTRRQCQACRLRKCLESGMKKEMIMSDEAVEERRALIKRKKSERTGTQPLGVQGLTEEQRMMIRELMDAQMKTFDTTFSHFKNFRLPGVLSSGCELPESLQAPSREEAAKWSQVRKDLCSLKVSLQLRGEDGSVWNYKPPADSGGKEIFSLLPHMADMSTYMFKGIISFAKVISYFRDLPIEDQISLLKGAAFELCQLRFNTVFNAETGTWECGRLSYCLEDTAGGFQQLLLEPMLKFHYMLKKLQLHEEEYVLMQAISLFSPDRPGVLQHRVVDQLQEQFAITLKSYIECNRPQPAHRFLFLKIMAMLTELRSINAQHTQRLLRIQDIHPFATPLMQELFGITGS
In short: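 Tox21 qHTS; PXR-Luc HepG2; compounds pinned from DMSO; 24 hr, 37 C; ONE-Glo luciferase detection, 30 min room temperature.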

[16] = target: Cytochrome P450 2D6 (Homo sapiens) (UniProt P10635); test: Cytochrome P450 Family 2 Subfamily D Member 6 (CYP2D6) small molecule antagonists: luciferase reporter qHTS assay (AID 1671196); further: nearly all actives have a fitted effect of over 50% in size; further: potency means the concentration at half of the fitted maximal effect; on activity change, negative = inhibition: series mostly up to about 120 µM
Cytochrome P450 2D6 (Homo sapiens), sequence (P10635 whole entry, looked up): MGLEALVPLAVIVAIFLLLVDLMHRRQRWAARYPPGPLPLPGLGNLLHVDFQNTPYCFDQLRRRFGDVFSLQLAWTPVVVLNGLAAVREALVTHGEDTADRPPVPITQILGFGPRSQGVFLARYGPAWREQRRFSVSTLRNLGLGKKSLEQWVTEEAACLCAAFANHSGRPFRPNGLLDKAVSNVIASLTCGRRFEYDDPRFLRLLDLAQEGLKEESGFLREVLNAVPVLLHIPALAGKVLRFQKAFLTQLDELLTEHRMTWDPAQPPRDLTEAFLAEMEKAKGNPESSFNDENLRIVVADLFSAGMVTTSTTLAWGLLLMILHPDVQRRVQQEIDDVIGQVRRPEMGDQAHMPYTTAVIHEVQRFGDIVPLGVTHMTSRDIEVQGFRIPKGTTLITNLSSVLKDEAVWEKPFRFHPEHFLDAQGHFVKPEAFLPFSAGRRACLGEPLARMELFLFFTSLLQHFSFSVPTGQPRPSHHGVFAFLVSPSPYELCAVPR
In short: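 Room-temperature luminescent CYP2D6 activity assay: compound preincubated 10 min with enzyme–substrate mix, NADPH-initiated reaction 1 h, detection reagent 20 min before reading.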

[17] = target: Cytochrome P450 2C19 (Homo sapiens) (UniProt P33261); test: Cytochrome P450 Family 2 Subfamily C Member 19 (CYP2C19) small molecule antagonists: luciferase reporter qHTS assay (AID 1671197); further: nearly all actives have a fitted effect of over 65% in size; further: potency means the concentration at half of the fitted maximal effect; on activity change, negative = inhibition: series mostly up to about 120 µM
Cytochrome P450 2C19 (Homo sapiens), sequence (P33261 whole entry, looked up): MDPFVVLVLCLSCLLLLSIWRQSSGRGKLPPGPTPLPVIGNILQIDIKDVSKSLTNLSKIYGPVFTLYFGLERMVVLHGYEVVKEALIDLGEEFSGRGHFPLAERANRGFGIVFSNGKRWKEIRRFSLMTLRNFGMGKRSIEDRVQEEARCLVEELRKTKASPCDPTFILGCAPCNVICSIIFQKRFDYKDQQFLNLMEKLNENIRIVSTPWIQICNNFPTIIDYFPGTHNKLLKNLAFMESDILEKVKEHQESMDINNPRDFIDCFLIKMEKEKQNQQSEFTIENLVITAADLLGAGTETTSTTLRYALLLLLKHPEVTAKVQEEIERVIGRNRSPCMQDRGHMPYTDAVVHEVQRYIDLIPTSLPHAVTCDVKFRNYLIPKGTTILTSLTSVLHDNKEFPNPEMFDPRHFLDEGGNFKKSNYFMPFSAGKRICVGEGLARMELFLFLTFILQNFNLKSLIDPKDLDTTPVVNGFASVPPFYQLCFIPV
In short: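 Inhibition of CYP2C19 was scored from loss of luminescence in a P450-Glo proluciferin substrate assay, NADPH-started and run 1 h at 37C, with ketoconazole as positive control.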

[18] = target: Nuclear receptor subfamily 1 group I member 2 (Rattus norvegicus) (UniProt Q9R1A7); test: Rat pregnane X receptor (rPXR) activation by small molecules, qHTS assay (AID 1346983); conditions: rPXR luciferase reporter cells, One-Glo luminescence, 24 h; hits give high values; further: nearly all actives have a fitted effect of over 20% in size
Nuclear receptor subfamily 1 group I member 2 (Rattus norvegicus), sequence (Q9R1A7 whole entry, looked up): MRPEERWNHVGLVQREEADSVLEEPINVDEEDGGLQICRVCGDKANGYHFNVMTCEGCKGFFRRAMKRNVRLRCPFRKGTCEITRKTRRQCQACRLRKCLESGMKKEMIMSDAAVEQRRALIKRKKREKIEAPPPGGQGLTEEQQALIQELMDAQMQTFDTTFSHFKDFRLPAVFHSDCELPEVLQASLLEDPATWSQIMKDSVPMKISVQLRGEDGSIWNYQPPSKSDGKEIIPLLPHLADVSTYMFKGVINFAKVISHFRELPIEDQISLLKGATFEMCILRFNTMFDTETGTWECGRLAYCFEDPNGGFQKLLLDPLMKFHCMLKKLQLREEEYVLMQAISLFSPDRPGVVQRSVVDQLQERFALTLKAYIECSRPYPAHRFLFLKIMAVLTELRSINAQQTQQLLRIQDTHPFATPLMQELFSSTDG
In short: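 Cell-based rPXR luciferase reporter assay, 2,000 cells per well, rested 5hr at 37 C before compound addition in DMSO, then 24 hr at 37 C. One-Glo reagent was added and luminescence read after 30 min at room temperature.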

[19] = target: Nuclear receptor subfamily 1 group I member 2 (Homo sapiens) (UniProt O75469); test: CYP3A4 induction through human pregnane X receptor (PXR) by small molecules, qHTS assay (AID 1346984); further: nearly all actives have a fitted effect of over 40% in size
In short: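 Cells (DPX-2; HepG2 with PXR element plus CYP3A4-promoter luciferase) settled 5hr, then were treated 24hr at 37C. A 3hr, 3uM-final Luciferin-IPA step preceded luminescence measurement with One-Glo.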

[20] = target: Nuclear receptor subfamily 1 group I member 2 (Homo sapiens) (UniProt O75469); test: Human pregnane X receptor (PXR) activation by small molecules, qHTS assay (AID 1346985); further: nearly all actives have a fitted effect of over 40% in size
In short: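 DPX-2 cells (HepG2 co-transfected with a PXR response element and a CYP3A4-promoter luciferase construct) were seeded at 2,000 per well, rested 5 hr at 37C, then exposed to DMSO-dissolved compounds for 24 hr. Activation was read as luciferase luminescence.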
On the % scale 0 is the no-effect control and ±100 the full control effect.

COc1ccc(NC(=O)CC(C)=O)cc1
inactive: Potency [1] | Potency [2] | Potency [3] | Potency [4] | Potency [5] | Potency [6] | Potency [7] | Potency [8] | outcome [9] | Potency [10] | Potency [11] | Potency [12] | Potency [13] | Potency [14] | Potency [15] | Potency [16] | Potency [17]

CC(CO)Oc1ccccc1 (stereo unspecified)
active: Potency [16] 41.2 µM | Potency [17] 36.7 µM
inactive: Potency [1] | Potency [2] | Potency [3] | Potency [4] | Potency [5] | Potency [6] | Potency [7] | Potency [8] | outcome [9] | Potency [10] | Potency [11] | Potency [12] | Potency [13] | Potency [14] | Potency [15]

C=C(C)c1cccc(C(=C)C)c1
inactive: Potency [1] | Potency [2] | Potency [3] | Potency [4] | Potency [5] | Potency [6] | Potency [7] | Potency [8] | outcome [9] | Potency [10] | Potency [11] | Potency [12] | Potency [13] | Potency [14] | Potency [15] | Potency [16]

Cc1nc2n(c(=O)c1CCN1CCC(c3noc4cc(F)ccc34)CC1)CCCC2
active: Potency [16] 2.19 µM
inactive: Potency [1] | Potency [2] | Potency [3] | Potency [4] | Potency [5] | Potency [6] | Potency [7] | Potency [8] | outcome [9] | Potency [10] | Potency [11] | Potency [12] | Potency [13] | Potency [14] | Potency [15] | Potency [17]

COC(=O)c1ccccc1OC
inactive: Potency [1] | Potency [2] | Potency [3] | Potency [4] | Potency [5] | Potency [6] | Potency [7] | Potency [8] | outcome [9] | Potency [10] | Potency [11] | Potency [12] | Potency [13] | Potency [14] | Potency [15] | Potency [16] | Potency [17]

CCN(CCN)c1cccc(C)c1
active: Potency [15] 61.7 µM and 61.1 µM | Potency [16] 2.54 µM and 10 µM | Potency [17] 7.17 µM and 35.6 µM
inactive: Potency [1] | Potency [2] | Potency [3] | Potency [4] | Potency [5] | Potency [6] | Potency [7] | Potency [8] | outcome [9] | Potency [10] | Potency [11] | Potency [12] | Potency [13] | Potency [14]

CCCCCc1ccc(Cl)cc1
inactive: Potency [1] | Potency [2] | Potency [3] | Potency [4] | Potency [5] | Potency [6] | Potency [7] | Potency [8] | outcome [9] | Potency [10] | Potency [11] | Potency [12] | Potency [13] | Potency [14] | Potency [15] | Potency [16]

O=C(O)c1cc(=O)c2ccccc2o1
inactive: Potency [1] | Potency [2] | Potency [3] | Potency [4] | Potency [5] | Potency [6] | Potency [7] | Potency [8] | outcome [9] | Potency [10] | Potency [11] | Potency [12] | Potency [13] | Potency [14] | Potency [15] | max activation [18] -0.583% | Potency [19] | Potency [20] | Potency [16] | Potency [17]

CN(C)C(=O)COC(=O)Cc1ccc(OC(=O)c2ccc(N=C(N)N)cc2)cc1
inactive: Potency [1] | Potency [2] | Potency [3] | Potency [4] | Potency [5] | Potency [6] | Potency [7] | Potency [8] | outcome [9] | Potency [10] | Potency [11] | Potency [12] | Potency [13] | Potency [14] | Potency [15] | max activation [18] -2.55% | Potency [19] | Potency [20] | Potency [16] | Potency [17]

CCCCC(CC)COC(=O)CCCCC(=O)OCc1ccccc1 (stereo unspecified)
inactive: Potency [1] | Potency [2] | Potency [3] | Potency [4] | Potency [5] | Potency [6] | Potency [7] | Potency [10] | Potency [11] | Potency [12] | Potency [13] | Potency [14] | Potency [15] | Potency [16]
active: Potency [17] 35.6 µM

CCc1ccc(Br)cc1
inactive: Potency [1] | Potency [2] | Potency [3] | Potency [4] | Potency [5] | Potency [6] | Potency [7] | Potency [10] | Potency [11] | Potency [12] | Potency [13] | Potency [14] | Potency [15] | Potency [16] | Potency [17]

Cc1ccc(C)cc1
inactive: Potency [1] | Potency [2] | Potency [3] | Potency [4] | Potency [5] | Potency [6] | Potency [7] | Potency [8] | Potency [10] | Potency [12] | Potency [13] | Potency [14] | Potency [15] | Potency [16]

C=CC(C)(CCC=C(C)C)OC=O (stereo unspecified)
active: Potency [17] 20 µM
inactive: Potency [1] | Potency [2] | Potency [3] | Potency [4] | Potency [5] | Potency [6] | Potency [7] | Potency [10] | Potency [11] | Potency [12] | Potency [13] | Potency [14] | Potency [15] | Potency [16]

CC(C)Cn1cnc2c(N)nc3ccccc3c21
inactive: activation [1] 1.05% [at 19 µM] | activity change, negative = inhibition [2] 5.77% [at 18.9 µM] | activity change, negative = cytotoxicity [3] 10.2% [at 18.9 µM] | activity change, negative = cytotoxicity [4] 13.4% [at 19 µM] | viability change, negative = cytotoxic [5] 1.27% [at 15.8 µM] | activity change, negative = cytotoxicity [6] 6.14% [at 15.8 µM] | activation [7] -1.86% [at 15.8 µM] | activity change, negative = cytotoxicity [10] -9.27% [at 19 µM] | caspase activation [11] -2.38% [at 19 µM] | activity change, negative = cytotoxicity [12] -8.58% [at 19 µM] | caspase-3/7 activation [13] 0.247% [at 19 µM] | activity change, negative = cytotoxicity [14] -2.64% [at 19 µM] | activation [15] 5.89% [at 19 µM] | max activation [18] 2.02% | Potency [19]
